In the library only some 7.4% were active in any assay of this set; here they are far more common.
SMN2 splice up – SMN2 splice variant enhancement | 2.8% of 210,000 active | HEK293 SMN2-luciferase splicing reporter, luminescence, 30-36 h | AID 1458 | Potency, µM (series often up to 46.1 µM), for the others: at the highest dose activity change, positive = activation, actives largely listed as activators; note: % of control where 0% means no effect; nearly all actives have a fitted effect of over 55% in size
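HEK293 cells carry an SMN2 […]–luciferase reporter in which exon 7 inclusion puts luciferase in frame. Cells were plated 10-12 h before compound addition, then incubated 30-36 h at 37C. ONE-Glo luminescence was read; sodium butyrate at 4.5 mM final served as control.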
ELG1 genotoxic – inducers of genotoxicity in HEK293T ELG1-luciferase cells; HEK293T ELG1-luciferase reporter, luminescence, 16 h; Potency, µM (titrated, usually from 46 µM), for inactives: at the highest dose activity change, positive = activation, actives largely listed as activators; 1.3% of 330,000 active; note: % of control where 0% means no effect; nearly all actives have a fitted effect of over 60% in size
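16 hr compound incubation (37 °C, 5% CO2) of HEK293T cells carrying luciferase-tagged ELG1; luciferase then measured by ONE-Glo luminescence after 30 min at RT.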
FLuc counter – inhibits or activates purified firefly luciferase, miR-21 counter-screen; purified FLuc, Km substrates, luminescence inhibition; 6.9% of 360,000 active; Potency, µM (titrated, usually from 57.5 µM), inactives show top-dose activity change, negative = inhibition, hits mostly inhibitors;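 note: plate controls were vehicle for no effect and reference inhibitor for full effect; nearly all actives have a fitted effect of over 55% in size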
Target sequence (P08659 whole entry, looked up): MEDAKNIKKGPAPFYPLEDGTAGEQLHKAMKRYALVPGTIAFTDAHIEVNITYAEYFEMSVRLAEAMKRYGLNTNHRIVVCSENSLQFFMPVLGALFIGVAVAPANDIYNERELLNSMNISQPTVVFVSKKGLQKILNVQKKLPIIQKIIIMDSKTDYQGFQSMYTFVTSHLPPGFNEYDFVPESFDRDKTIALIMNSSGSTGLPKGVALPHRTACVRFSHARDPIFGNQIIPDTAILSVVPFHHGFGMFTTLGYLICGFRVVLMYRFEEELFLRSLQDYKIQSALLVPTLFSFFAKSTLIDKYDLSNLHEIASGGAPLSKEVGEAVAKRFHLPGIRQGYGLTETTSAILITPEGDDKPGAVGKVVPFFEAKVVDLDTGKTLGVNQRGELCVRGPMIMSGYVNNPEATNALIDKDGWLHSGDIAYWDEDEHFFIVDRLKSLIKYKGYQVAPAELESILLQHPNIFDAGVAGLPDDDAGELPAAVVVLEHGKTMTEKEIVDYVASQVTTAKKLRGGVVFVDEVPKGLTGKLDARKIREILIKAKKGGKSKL
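Biochemical qHTS of compounds, final roughly 60 µM downward over six points, against 10 nM purified firefly luciferase using Km concentrations of substrates (10 uM D-luciferin, 10 uM ATP) in Tris acetate pH 7.5 buffer; luminescence output.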
NPC1 promoter act – NPC1 promoter activation | Potency, µM (doses to about 9.22 µM), without a hit: top-dose activation, hits mostly activators | Huh7 NPC1 promoter luciferase reporter, 24 h | 2.4% of 320,000 active; note: % of control where 0% means no effect; nearly all actives have a fitted effect of over 60% in size
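Luminescence from an NPC1 promoter-driven luciferase reporter in stably transfected Huh7 cells was measured after 24 h compound treatment at 37 °C, followed by 10 min ambient incubation with luciferase detection reagent.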
Rab9 promoter act – activators of Rab9 promoter; AID 485297; Potency, µM (top dose mostly 9.22 µM), for inactives: at the top dose activation, negative = inhibition, actives largely listed as activators; Huh7 Rab9 promoter-luciferase reporter, luminescence, 24 h; 2.8% of 320,000 active; note: % of control where 0% means no effect; nearly all actives have a fitted effect of over 60% in size
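Rab9 promoter-driven luciferase in stably transfected Huh7 cells; 1500 cells/well rested 2 h, exposed to compound in DMSO for 24 h at 37 °C, 5% CO2. Luminescence read 10 min after adding luciferase reagent at ambient temperature.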
An asterisk follows results filed as active; ? = inconclusive; · = not tested or not shown; [ ] = remark or other dose. Calls come from the whole dose curve; as a rule, active = well fitted curve in the direction sought with a large enough effect; inconclusive = small, poorly fitted or top-dose-only effect, or another doubt; inactive = no such curve, though single readings can be large; an effect the other way counts as inactive or inconclusive. Potency is the fitted concentration of half-maximal effect.

SMILES	SMN2 splice up	ELG1 genotoxic	FLuc counter	NPC1 promoter act	Rab9 promoter act
O=C(Nc1ccc(N2CCOCC2)c(Cl)c1)c1ncn[nH]1	17%	2%	21µM*	23%	9%
Cc1cccc(NC(=S)NNC(=O)c2ccc3c(c2)OCO3)c1	13µM*	?	4.8µM*	?	1.8µM*
O=c1[nH]c2cc3c(cc2cc1CN(Cc1cccnc1)C(=S)NCc1ccco1)OCCO3	·	1%	?	-2%	-3%
Cc1ccc(Nc2nc3ccccc3o2)cc1F	?	5.8µM*	6µM*	?	1.6µM*
C/C(=N\NC(=O)c1ccccc1)c1cccc(Br)c1	?	?	13µM*	?	2.5µM*
Cn1cccc1/C=C1\SC(=O)N(c2ccc(O)cc2)C1=O	13µM*	?	?	?	?
O=C(O)/C=C/c1ccccc1[N+](=O)[O-]	·	-2%	3%	-4%	2%
Cc1ccc2scc(N3CCCCC3C)c(=O)c2c1 (configuration not stated)	·	·	0.95µM*	·	·
C#Cc1cccc(NC(=O)c2ccc(Cl)cc2Cl)c1	·	16µM*	2.7µM*	1.8µM*	1.1µM*
CCCCOC(=O)c1cccc(NC(=O)/C=C/c2ccccc2Cl)c1	1.4µM*	·	6.7µM*	·	·
Cc1ccc(Nc2nc(CSc3nnc(-c4ccccc4)n3C)cs2)cc1	?	?	1.2µM*	?	?
CCOC(=O)C1CCCN(C(=O)c2cc(-c3ccc(F)cc3)nc3ccccc23)C1 (configuration not stated)	24%	-9%	15µM*	-2%	-5%
Cc1c(Br)c(C(=O)N2CCc3ccccc32)nn1C	?	?	21µM*	30%	?
COc1cccc(C2CC(=O)N3CN(C4CCCCC4)CSC3=C2C#N)c1 (configuration not stated)	-1%	·	?	·	·
CCCCCCCCCC(=O)NC(CN1CCOCC1)[C@H](O)c1ccccc1 (some centres not stated)	-39%	·	·	-17%[46.1 µM]	-15%[46.1 µM]
O=C(CNC(=O)c1ccccc1F)Nc1ccc2c(c1)CCC2	·	?	-19%	?	?
CCc1ccc(CN(Cc2ccco2)C(=O)c2cc(-c3ccc(Cl)cc3)on2)cc1	·	·	0%	·	·
O=C(Nc1cccc(C(F)(F)F)c1)c1cc(-c2ccc3c(c2)OCCO3)on1	·	·	1.5µM*	·	·
O=C(c1cc2c(=O)n3ccccc3nc2s1)N1CCOCC1	11µM*	4.1µM*	19µM*	2.8µM*	3.2µM*
NS(=O)(=O)c1cccc(NC(=O)CCN2C(=O)C3CCCCC3C2=O)c1 (configuration not stated)	·	2%	3%	0%	-2%
Clc1cccc(CNc2ncnc3c2nc2n3CCCC2)c1	·	·	-2%	·	·
COc1ccc(-c2nnc(SC(C)C(=O)Nc3cccc(Cl)c3)o2)cc1 (configuration not stated)	16µM*	21µM*	-18%	?	4µM*
Cc1ccc(NC(=O)C(CC(C)C)N2Cc3ccccc3C2=O)cc1F (configuration not stated)	·	·	1%	·	·
COc1ccc(-n2nc(C(=O)NCC(=O)N3CCN(c4ccccc4F)CC3)c3ccccc3c2=O)cc1	·	7%	0.34µM*	?	?
Cc1ccc(-n2cccc2/C=C2/C(=N)N3C(=NC2=O)SN=C3S(C)(=O)=O)cc1	-15%	0%	19µM*	-1%	2%
SMILES	SMN2 splice up	ELG1 genotoxic	FLuc counter	NPC1 promoter act	Rab9 promoter act
COc1ccccc1-c1nnc(C2CCN(C(=O)c3cccc(Cl)c3)CC2)o1	-13%	·	-2%	·	·
COCc1nnc(NC(=O)C2CC(=O)N(C3CCCC3)C2)s1 (configuration not stated)	·	-4%	0%	-3%	-2%
O=[N+]([O-])c1ccc(N/N=C/c2cccc(O)c2)cc1	·	?	24µM*	3%	28%
Cc1onc(-c2ccccc2Cl)c1C(=O)NC1CCCCCC1	·	-1%	-6%	-5%	-6%
O=C(CC(Nc1ccccc1Cl)C(=O)O)c1ccccc1 (configuration not stated)	-53%	2.9µM*	4.8µM*	-2%	26%
N#CC1(NC(=O)CSc2n[nH]c(-c3ccccc3)n2)CCCCC1	·	0%	-13%	-2%	-5%
COc1cccc2cc(C(=O)Nc3ccc(C)cc3)c(=O)oc12	14%	·	0.38µM*	·	·
NC(=O)N/N=C/c1ccccc1OC(=O)c1cc2ccccc2oc1=O	·	?	?	13%	17%
CCCCOC(=O)c1ccc(Nc2nc3ccc(C)cc3n3cnnc23)cc1	-3%	·	?	·	·
O=C(N=C1SCC(=O)N1c1ccccc1Cl)c1ccco1	16%	?	?	?	?
O=C(NNC(=O)c1ccc(NC(=O)c2ccccc2)cc1)c1ccccc1	4%	18%	-3%	-6%	-1%
C#CNC(=O)C1(CC=C)CCNCC1	·	4%	2%	-2%	1%
c1ccc(C(c2ccccc2)c2ccn[nH]2)cc1	·	-4%	-3%	-2%	-9%
O=S(=O)(c1cccc(Cl)c1)n1c(/C=C/c2ccccc2Cl)nc2ccccc21	·	·	0.095µM*	·	·
O=C(OCc1ccc(C(=O)c2ccccc2)cc1)c1cccc(-c2nnc(-c3ccccc3)o2)c1	?	?	11µM*	?	1.1µM*
COc1ccc(-c2ncncc2-c2ccccc2)c(O)c1	·	-12%	-2%	0%	6%
c1ccc(-c2cc(N3CCCCCC3)n[nH]2)cc1	?	16µM*	21µM*	?	?
CCOc1ccc2nc(SCC(=O)N(C)C)[nH]c2c1	24%	16µM*	19µM*	4µM*	3.5µM*
CCOC(=O)CN1C(=O)S/C(=C/c2cc(C)n(-c3ccccn3)c2C)C1=O	-6%	17%	6µM*	?	4µM*
Cc1cccc(C)c1OCc1cc(C(=O)N2CCC(c3ccccc3)CC2)no1	·	23%	?	?	?
COc1ccc(CCNC(=O)CN2C(=O)COc3ccc(S(=O)(=O)N4CCCCCC4)cc32)cc1OC	12%	·	-2%	·	·
Cc1ccc(C(=O)NCC(=O)OCC(=O)c2ccc3c(c2)OCCO3)cc1C	-6%	12%	21µM*	7%	8%
Cc1[nH]n2c(=O)cc(-c3ccc(Cl)cc3)nc2c1-c1ccccc1	-61%	·	?	·	·
C/C(=N\O)c1ccc2c3ccccc3n(C)c2c1	40%	?	19µM*	?	?
CCOC(=O)c1cnc2cc(-c3ccc(Br)cc3)nn2c1C	·	?	?	?	2.8µM*

Screening data: PubChem BioAssay, National Center for Advancing Translational Sciences (NCATS)
